Screening data deposited in PubChem BioAssay by National Center for Advancing Translational Sciences (NCATS).
Rows were chosen to be rich in hits. Some 2.4% of all compounds tested hit in one or more screens of this group.
12-LOX inh = Primary qHTS assay for inhibitors of human arachidonate 12S-lipoxygenase (ALOX12): Round 2; Potency, µM (doses to about 108 µM), for inactives: at the highest dose activity change, negative = inhibition, actives largely listed as inhibitors; Polyunsaturated fatty acid lipoxygenase ALOX12 (Homo sapiens), P18054; purified 12hLO, xylenol orange hydroperoxide absorbance; 1.1% of 580,000 active; active = well fitted curve in the direction sought with a large enough effect; inconclusive = small, poorly fitted or top-dose-only effect, or another doubt; inactive = no such curve, though single readings can be large; an effect the other way counts as inactive or inconclusive; note: % is set by controls: 0 for no effect and ±100 for the full control effect
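Purified human 12hLO (150 nM final) in 25 mM Hepes, 0.01% Triton X-100, pH 7.0 was preincubated 15 min at room temperature with compound. Then 40 uM arachidonic acid was added, 30 min. Hydroperoxide was read by Fe-XO absorbance ratio 573/405 nm.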
TDP1 block = qHTS Assay for Inhibitors of Tyrosyl-DNA Phosphodiesterase (TDP1) | recombinant TDP1, AlphaScreen DNA substrate cleavage | Potency, µM (titrated, usually from 130 µM), for inactives: at the top dose activity change, negative = inhibition, usual class: inhibitors | 0.28% of 350,000 active | AID 485290, 2010; active = well fitted curve in the direction sought with a large enough effect; inconclusive = small, poorly fitted or top-dose-only effect, or another doubt; inactive = no such curve, though single readings can be large; an effect the other way counts as inactive or inconclusive; note: % is set by controls: 0 for no effect and ±100 for the full control effect; nearly all actives have a fitted effect of over 40% in size
Target sequence (Q9NUW8 whole entry, looked up): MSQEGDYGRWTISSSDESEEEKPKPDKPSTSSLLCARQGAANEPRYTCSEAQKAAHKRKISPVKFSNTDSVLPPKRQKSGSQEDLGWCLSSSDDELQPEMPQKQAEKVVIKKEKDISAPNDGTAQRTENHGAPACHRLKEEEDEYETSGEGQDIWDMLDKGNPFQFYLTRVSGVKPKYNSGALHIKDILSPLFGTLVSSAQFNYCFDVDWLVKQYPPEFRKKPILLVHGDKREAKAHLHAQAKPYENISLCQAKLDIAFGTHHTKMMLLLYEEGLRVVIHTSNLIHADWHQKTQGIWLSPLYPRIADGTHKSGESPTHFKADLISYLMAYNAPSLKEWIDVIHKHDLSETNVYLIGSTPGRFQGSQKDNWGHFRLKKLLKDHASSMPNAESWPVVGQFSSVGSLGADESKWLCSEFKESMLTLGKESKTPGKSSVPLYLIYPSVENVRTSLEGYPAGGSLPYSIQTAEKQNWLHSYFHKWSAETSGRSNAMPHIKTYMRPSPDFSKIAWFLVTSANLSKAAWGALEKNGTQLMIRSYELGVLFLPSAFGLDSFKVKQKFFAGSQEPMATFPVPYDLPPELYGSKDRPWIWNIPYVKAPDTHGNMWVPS
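Compounds were preincubated with Tdp1 (1 nM final) for 15 min at room temperature before substrate (15 nM final) started a 5 min reaction; beads (10 ug/ml final) were then added for 10 min before AlphaScreen detection.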
Rango dissoc inh = qHTS Assay for Inhibitors of RanGTP induced Rango (Ran-regulated importin-beta cargo) - Importin beta complex dissociation; Potency, µM (highest dose often 46.1 µM), for inactives: at the highest dose activity change, negative = inhibition; Biochemical FRET Rango-importin beta, RanGTP-induced dissociation; Snurportin-1 (Homo sapiens) + GTP-binding nuclear protein Ran (Homo sapiens) + Importin …; AID 540253, 2011; 0.071% of 340,000 active; note: % of control where 0% means no effect; nearly all actives have a fitted effect of over 45% in size
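Compounds preincubate 5 min with complex of recombinant Rango and importin beta in PBS with 1 mM DTT. Ran (0.6 uM) loaded with 2 mM GTP plus 0.2 uM RCC1 starts dissociation; FRET is recorded 45 min later.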
TSG101-PTAP inh = qHTS Assay for Iinhibitors of HIV-1 Budding by Blocking the Interaction of PTAP/TSG101; Tumor susceptibility gene 101 protein (Homo sapiens), Q99816; Fluorescence polarization, FITC-PTAP peptide / Tsg101 binding; Potency, µM (doses to about 115 µM), for the others: at the highest dose activity change, negative = inhibition, usual class: inhibitors; 340,000 tested, under 10 active; active = well fitted inhibition curve with a large enough effect in the main read-out, with a control signal flat, not every such curve was filed as active; inconclusive = small, poorly fitted or top-dose-only effect, or effect the other way, or a change in a side signal; inactive = no such curve, though single readings can be large or run the other way; note: % of control where 0% means no effect
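Fluorescence polarization binding of Tsg101 binding domain (10 uM final) to FITC-labeled PTAP peptide (50 nM final) in HEPES pH 7.5 buffer with NaCl, Tween 20, EDTA, TCEP. Compounds added before peptide; binding 20 min at RT.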
ClpP mod = qHTS Assay for Activators of ClpP; purified B. subtilis ClpP, FRET peptide cleavage, 20 min; Potency, µM (titrated, usually from 57.5 µM), for the others: top-dose activity change, negative = active; 1.9% of 340,000 active; AID 651965, 2013; active = well fitted falling curve with a large enough effect; inconclusive = small, poorly fitted or top-dose-only effect; inactive = no such curve, though single readings can be large or run the other way; note: the source files actives as falling curves though it sought activators and does not explain the sign; nearly all actives have a fitted effect of over 65% in size
Target sequence (P80244 whole entry, looked up): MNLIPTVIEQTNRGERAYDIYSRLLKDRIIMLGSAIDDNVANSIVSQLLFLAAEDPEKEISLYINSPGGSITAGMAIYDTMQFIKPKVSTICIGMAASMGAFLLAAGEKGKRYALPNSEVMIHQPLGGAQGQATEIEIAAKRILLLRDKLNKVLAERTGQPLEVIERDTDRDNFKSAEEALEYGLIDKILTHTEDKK
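Purified B. subtilis ClpP, 10 microg/mL final in Tris/HCl pH8 with KCl, BSA, glycerol and Tween-20, cleaved an Abz/nitrotyrosine-quenched decapeptide. Fluorescence (ex 320, em 430) was read at 0 and 20 min at room temperature. Delta was normalized to 5.8 microM ADEP and DMSO/no-enzyme controls.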
Rango-impB inh = qHTS Assay for Inhibitors of Rango (Ran-regulated importin-beta cargo) - Importin beta complex formation | Importin subunit beta-1 (Homo sapiens), Q14974 | Rango CFP/YFP FRET sensor + importin beta, 45 min | Potency, µM (doses to about 92.2 µM), for inactives: at the highest dose inhibition of complex formation | 0.031% of 340,000 active | AID 540263, 2011;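 note: 0% = DMSO wells and 100% = buffer wells lacking importin beta; nearly all actives have a fitted effect of over 15% in size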
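FRET biosensor (snurportin 1 IBB flanked by EYFP and cerulean), 50 nM, with compound 5 min, then 0.125 microM importin beta in PBS, 1 mM DTT, 0.02% Tween-20, 0.1% BSA. CFP/YFP ratio read after 45 min at room temperature; pre-read flags interference.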
Numbers without * were called inactive; ? = inconclusive; . = not tested or not shown; ! = a repeat was not active; [ ] = another dose, or the depositor's remark. Unless noted, calls come from the whole dose curve. Potency is the fitted concentration of half-maximal effect.

SMILES	12-LOX inh	TDP1 block	Rango dissoc inh	TSG101-PTAP inh	ClpP mod	Rango-impB inh
N#Cc1ccc(C(=O)N[C@H]2[C@H](O)[C@H](O)C[C@@H]2c2ccc(C(F)(F)F)nc2)cc1	-1%[176 µM]	.	.	.	.	.
Cc1cc2n(n1)C(c1sccc1C)Nc1c(C)cccc1-2 (stereo not drawn)	0%	4%	-10%	-4%	28µM*	2%
C=CCNC(=O)c1cnn2ncccc12	13%[176 µM]	.	.	.	.	.
CSc1nc(C)cc(/C=C\c2ccccc2)c1C#N	?	-3%	-11%	-3%	28µM*	7%
Cc1ccc(Cn2c(/C=C/c3ccco3)nc3ccccc32)cc1	16µM*	-3%	?	-4%	28µM*	6%
COc1ccc(-c2csc(CCn3nc(C)c4c(C(F)(F)F)cc(=O)[nH]c43)n2)cc1	18µM*	.	.	.	.	.
CCC(=O)N1CCCCCNC(=O)[C@@H]2CCC[C@@H]21	45%	.	.	.	.	.
N#Cc1nc(-c2ccc(OCc3ccc(Cl)cc3)cc2)oc1NCCCn1ccnc1	20%	8%	-5%	-3%	25µM*	5%
COc1ccc2cc(-c3cc(C(=O)O)c4ccccc4n3)ccc2c1	?	0%	-5%	-8%	25µM*	-4%
O=C(NNC(=O)C1CC=CCC1)c1ccc(F)cc1 (stereo not drawn)	6%	.	.	.	.	.
CC(=O)N1c2c(ccc3ccccc23)C(C)CC12CCCCC2 (stereo not drawn)	?	0%	3%	0%	0%	0%
CCOC(=O)c1c(OCC)[nH]c2c1cc(O)c1ccccc12	?	6%	-21%	-7%	22µM*	?
Cc1noc(C)c1-c1nc(NCCN2CCOCC2)c2ccccc2n1	56µM*	.	.	.	.	.
Cc1nc(-c2cnccn2)n(CC(=O)Nc2cccc(C(F)(F)F)c2)c(=O)c1CCO	46%	.	.	.	.	.
Cc1ccc(C)c(NC(=S)NNC(=O)c2csc3c2CCCC3)c1	?	11%	7%	-8%	1%	0%
COc1ccc(-c2nnc(SCC(=O)Nc3ccc(F)cc3)s2)cc1	-19%	3%	.	.	14µM*	.
CCc1nc(C)sc1C(=O)N1CCN(c2ccc(C)cc2)C(=O)C1	1%	.	.	.	.	.
O=C(OCC(=O)N1CCOCC1)c1cc2ccccc2oc1=O	3%	-1%	15%	-4%	4%	0%
Cc1ccc(C2NC(=O)N(CC(=O)Nc3ccc(Br)c(C)c3)C3=C2C(=O)OC3)cc1 (stereo not drawn)	8.9µM*	.	.	.	.	.
N#Cc1nc(/C=C/c2cccs2)oc1N1CCC(C(N)=O)CC1	-23%	.	.	.	.	.
Cc1ccc(NC(=S)NCc2ccccc2)c(C)c1	0%	.	1%	-2%	0%	-1%
Cc1ccc(C(=O)NC2CCN(c3cc(C(F)(F)F)ncn3)CC2)cc1	20%	.	.	.	.	.
O=C1CC(c2noc(-c3ccc(F)cc3)n2)CN1c1ccc(F)c(Cl)c1 (stereo not drawn)	19%	.	.	.	.	.
CC1CN(C(=O)c2cc(-c3ccc(Cl)s3)nc3ccccc23)CC(C)O1 (stereo not drawn)	?	-6%	-7%	-3%	28µM*	0%
Cc1cc(-c2ccccc2)c(C#N)c(N)n1	0%	1%	-28%	-6%	32µM*	?
SMILES	12-LOX inh	TDP1 block	Rango dissoc inh	TSG101-PTAP inh	ClpP mod	Rango-impB inh
COc1ccccc1OCCNC(=O)C1N(C(C)C)C(=O)C12CCCC2 (stereo not drawn)	10%	.	.	.	.	.
O=C(c1cnn(-c2ccccc2)c1-n1cccc1)N1CCN(c2ccccc2)CC1	-12%	.	.	.	.	.
CCOC(=O)c1[nH]c2ccc(OC)cc2c1NC(=O)CCN1CCSCC1	10%	8%	8%	0%	13µM*	3%
CCOC(=O)c1ccc(NC(=S)NCCC2=CCCCC2)cc1	40µM*	-2%	0%	-1%	-14%	-1%
O=S(=O)(NCc1ccc(N2CCOCC2)nc1)c1cc(C(F)(F)F)cc(C(F)(F)F)c1	7.1µM*	.	.	.	.	.
COCc1nc(-c2ccc(OC3CCN(C(=O)c4n[nH]c5ccccc45)C3)cc2)no1 (stereo not drawn)	14%	.	.	.	.	.
CN(C)CCCn1c(=O)n(-c2ccc(Cl)cc2)c(=O)c2c3c(sc21)CN(C)CC3	-25%	.	.	.	.	.
O=C(N/N=C/c1cccnc1)c1cc(-c2cccs2)nc2ccccc12	-1%	2%	-12%	1%	25µM*	0%
CCc1ccc(CNC(=O)c2cnc3sc(N4CCCCC4)nn3c2=O)cc1	-14%	-8%	.	.	?	.
Cc1ccc(/C=C/C(=O)Nc2ccc([N+](=O)[O-])cc2)o1	6.3µM*	-1%	-7%	-10%	-1%	8%
O=c1c2c(nc3c(-c4ccc(Cl)cc4)c[nH]n13)CCC2	-47%	10%	-1%	0%	.	-1%
Nc1ccccc1C(=O)NCc1ccc(Cl)cc1	1%	8%	-2%	-1%	7.1µM*	0%
O=C1c2cccc3cccc(c23)C(=O)N1CC1CCN(CC(O)COCc2ccc3c(c2)OCO3)CC1 (stereo not drawn)	?	5%	-5%	2%	28µM*	-3%
COc1ccc(/C=C(\C#N)C(=O)Nc2ccccc2C(=O)O)cc1OC(=O)c1ccccc1Cl	40µM*	.	.	.	.	.
Cc1nnc(SCC(=O)NCCc2ccco2)c2nn(-c3ccc(Cl)cc3)c(C)c12	32µM*	.	.	.	.	.
CC(=O)c1c(C)[nH]c(C(=O)Cn2cnc3ccc(Cl)cc3c2=O)c1C	13%	.	.	.	.	.
CS(=O)(=O)N(C1CCNCC1)C1CCOCC1	65%	.	.	.	.	.
Cc1ccc(C(=O)N/C(=C\c2cccnc2)c2nc3ccccc3[nH]2)cc1	13%	3%	20%	0%	?	-4%
CC(c1nc2ccccc2[nH]1)n1c(=O)c(-c2cccs2)nc2ccccc21 (stereo not drawn)	?	.	.	.	22µM*	.
CC(C)(C)Cc1nnc(NC(=O)CSc2ccccc2)s1	18µM*	.	-3%	-3%	3%	-1%
CCOc1ccccc1CNC(=O)c1cc2oc3ccccc3c2n1CC	-12%	3%	33%	0%	32µM*!	6%
O=C(COC(=O)c1cccnc1Cl)NCCC1=CCCCC1	-12%	3%	-6%	0%	16µM*	?
O=C(O)c1ccc(CSc2nnnn2-c2ccc(F)cc2)cc1	-12%	.	15%	0%	.	-1%
